In the library only some 1.2% were active in any assay of this set; here they are far more common.
GSH fluor = compound fluoresces at 488/530 nm on GSH beads; fluorescence (KMESF) at 10 µM; GSH beads flow cytometry, compound fluorescence 488/530 nm; stronger effect = higher value; actives 0.25% (n = 190,000); AID 1776; in the data active = fluorescence above about 89;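 also: glutathione beads carrying GST-tagged Bcl family fusion proteins plus one bare bead set; values are compound well signal with DMSO vehicle wells as background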
RGS8-Gao = modulates binding of RGS8 to human Galphao. response (percent of control binding), % at 10 µM. AID 1423. multiplexed bead flow cytometry; actives lie on both sides. actives 0.34% (n = 220,000). P09471; in the data active = response below about 60% or above about 140%; inactive = in between;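 also: Galphao activated as the GDP aluminium fluoride complex binding bead-coupled RGS8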
Avidin bead fluor = compound fluoresces at 488/530 nm on avidin beads; AID 1775; fluorescence (KMESF) at 10 µM; compound fluorescence 488/530 nm, flow cytometry; stronger effect = higher value; actives 0.38% (n = 220,000); in the data active = fluorescence above about 47
RGS7-Gao = regulators of human RGS7-Galphao interaction. P09471. Multiplexed bead flow cytometry, RGS7-Galphao binding; actives lie on both sides. binding response (% of control), % at 10 µM. actives 0.35% (n = 220,000); in the data active = binding response below about 49% or above about 150%; inconclusive = no clear call, values can overlap the other calls; inactive = in between;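 also: fluorescent Galphao held in activated GDP-AlF4 state binding bead-coupled RGS7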
RGS4-Gao reg = human RGS4-Galphao interaction regulation; Multiplexed bead flow cytometry, RGS4-Galphao binding; actives lie on both sides; actives 0.33% (n = 220,000); binding response (% of control), % at 10 µM; in the data active = binding response below about 49% or above about 150%; inactive = in between;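 also: fluorescent Galphao activated with aluminum fluoride binding bead-coupled RGS4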
RGS16-Gao = regulators of human RGS16-Galphao interaction; actives 0.38% (n = 220,000); O15492+P09471; AID 1441; binding response (% of control), % at 10 µM; bead-based flow cytometry RGS16-Galphao binding, fluorescence; actives lie on both sides;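 also: Galphao activated by GDP with aluminum fluoride before binding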
Target sequence (O15492 whole entry, looked up): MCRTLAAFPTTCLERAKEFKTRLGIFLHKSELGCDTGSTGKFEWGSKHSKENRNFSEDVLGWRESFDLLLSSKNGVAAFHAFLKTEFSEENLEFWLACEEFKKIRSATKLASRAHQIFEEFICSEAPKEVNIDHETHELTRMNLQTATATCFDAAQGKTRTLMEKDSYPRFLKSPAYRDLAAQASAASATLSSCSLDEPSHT
Target sequence (P09471 whole entry, looked up): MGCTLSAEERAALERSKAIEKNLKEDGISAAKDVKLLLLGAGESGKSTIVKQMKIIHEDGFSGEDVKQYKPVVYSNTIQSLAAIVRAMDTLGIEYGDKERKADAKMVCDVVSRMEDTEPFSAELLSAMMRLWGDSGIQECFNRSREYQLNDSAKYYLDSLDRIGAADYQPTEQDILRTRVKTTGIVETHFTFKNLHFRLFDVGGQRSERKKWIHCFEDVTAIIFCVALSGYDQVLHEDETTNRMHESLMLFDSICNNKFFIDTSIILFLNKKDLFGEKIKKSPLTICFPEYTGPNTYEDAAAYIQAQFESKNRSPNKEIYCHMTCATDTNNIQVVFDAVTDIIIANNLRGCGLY
RGS4-Gao HTS = RGS4-Galphao interaction regulator (human). multiplexed bead flow cytometry, RGS–Galpha-o binding. RGS4–Galpha-o binding response, % at 10 µM. shares compounds with RGS16-Gao. actives 99% (n = 1,600);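 also: fluorescently labeled Galpha-o bound to GDP with aluminium fluoride binding biotinylated RGS beads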
Biotin-avidin = biotin-avidin bead binding disruption counter-screen | 1,700 tested, under 10 active | shares compounds with RGS16-Gao | inhibition, % at 10 µM | streptavidin beads, fluorescein-biotin binding, flow cytometry | AID 1783;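 active = inhibition above 50%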;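 also: median green fluorescence of gated singlet beads compared with DMSO control wells; 0% = DMSO wells and 100% = complete loss of bead fluorescence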
RGS8-Gao confirm = RGS8-Galphao interaction regulation, single point confirmation. shares compounds with RGS16-Gao. bead-based flow cytometry RGS8-Galphao binding, fluorescence; actives lie on both sides. actives 3% (n = 1,700). binding response (% of control), % at 10 µM. AID 1836; in the data active = binding response below about 72% or above about 130%; inactive = in between;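 also: Galphao activated as GDP AlF4 complex before binding bead RGS8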
RGS7-Gao single = confirmation of regulators of human RGS7-Galphao interaction. shares compounds with RGS16-Gao. response (percent of control binding), % at 10 µM. bead-based flow cytometry RGS7-Galphao binding; actives lie on both sides. AID 1837. actives 7.8% (n = 1,700); in the data active = response below about 75% or above about 130%; inactive = in between;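 also: fluorescent Galphao activated with GDP and aluminum fluoride binding bead-coupled RGS7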
RGS16-Gao single = RGS16-Galphao interaction regulation, single point confirmation; AID 1838; actives 4% (n = 1,700); bead-based flow cytometry, RGS16-Galphao binding; actives lie on both sides; response (% of control binding), % at 10 µM; shares compounds with RGS16-Gao; in the data active = response below about 74% or above about 130%; inactive = in between;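 also: Galphao activated as the GDP aluminium fluoride complex binding bead-coupled RGS16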
RGS4-Gao confirm = confirmation of regulators of human RGS4-Galphao interaction; RGS4-Galphao binding, multiplexed bead flow cytometry; actives lie on both sides; shares compounds with RGS16-Gao; binding response (% of control), % at 10 µM; actives 4% (n = 1,700); in the data active = binding response below about 74% or above about 130%; inactive = in between
RGS19-Gao single = confirmation of regulators of human RGS19-Galphao interaction | shares compounds with RGS16-Gao | bead-based flow cytometry RGS19-Galphao binding; actives lie on both sides | response (percent of control binding), % at 10 µM | actives 5% (n = 1,700); in the data active = response below about 50% or above about 160%; inactive = in between;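 also: 100% = no compound control and 0% = blank background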
The depositor's hits bear a star; i = inactive; ? = inconclusive; . = no result given; [ ] = dose if it differs, or a comment. Unless noted, no rule for the calls is given here.

SMILES | GSH fluor | RGS8-Gao | Avidin bead fluor | RGS7-Gao | RGS4-Gao reg | RGS16-Gao | Biotin-avidin | RGS8-Gao confirm | RGS7-Gao single | RGS16-Gao single | RGS4-Gao confirm | RGS19-Gao single | others
CC(NC(=O)c1ccc(S(=O)(=O)C(F)F)cc1)c1ccccc1 (stereo unspecified) | 14 | 100 | 8 | ? | 102 | 101 | . | . | . | . | . | .
C/C(CC(=O)Nc1ccc2c(c1)OCCO2)=N\NC(=O)C(=O)Nc1ccccc1C | 18 | 102 | 12 | 99 | 103 | 103 | . | . | . | . | . | .
Cc1ccc2c(C(=O)CN3CCN(c4ccccc4)CC3)c(C)[nH]c2c1 | 24 | 99 | 5 | 99 | 97 | 99 | . | . | . | . | . | .
O=S(=O)(Cc1ccc(Cl)cc1)N1CCN(Cc2ccc3c(c2)OCO3)CC1 | . | 100 | 10 | ? | 96 | 94 | . | . | . | . | . | .
COc1cc2[nH]c(=S)n(C3CC3)c(=O)c2cc1OC | 12 | 100 | 9 | ? | 103 | 102 | . | . | . | . | . | .
CCOC(=O)c1cc(CC)sc1NC(=O)COC(=O)c1cc[n+]([O-])cc1 | 14 | 99 | 10 | ? | 101 | 100 | . | . | . | . | . | .
CC(/C=N/n1c(-c2ccco2)n[nH]c1=S)=C\c1ccco1 | 11 | 62 | 2 | 76 | 73 | -3.8* | -1 | 95 | 104 | 92 | 96 | 94 | RGS4-Gao HTS=73*
Cc1cnc(C(=O)N2CCCC(C(=O)c3ccc(Cl)cc3C)C2)cn1 (stereo unspecified) | 13 | 107 | 17 | 121 | 108 | 113 | . | . | . | . | . | .
CCOC(=O)c1nnn(-c2nonc2-n2cccc2)c1-c1cccc([N+](=O)[O-])c1 | 17 | 99 | 10 | 102 | 98 | 101 | . | . | . | . | . | .
CCOc1ccc(NC(=S)N2CCn3c(nc4ccccc43)C2)cc1 | 14 | 99 | 10 | ? | 97 | 95 | . | . | . | . | . | .
COc1ccc(-c2noc(CN3CCCC(OCc4ccccn4)C3)n2)cc1 (stereo unspecified) | . | 101 | 7 | ? | 100 | 101 | . | . | . | . | . | .
CCOc1ccc2nc(NC(=O)C(NS(=O)(=O)c3cccc4nsnc34)C(C)C)sc2c1 (stereo unspecified) | 22 | 131 | 2 | 137 | 153*[activator] | 118 | 0 | 101 | 105 | 103 | 103 | 105
Cc1nn(-c2ccccc2)c(C)c1NC(=O)c1cccs1 | 10 | 80 | 9 | 88 | 82 | -7.9* | 0 | 101 | 103 | 100 | 103 | 101 | RGS4-Gao HTS=82*
COCCN1Cc2cccc(C(=O)NCc3ccc4c(c3)OCO4)c2C1=O | 22 | 70 | 6 | 92 | 89 | 20* | 1 | 106 | 99 | 109 | 103 | 106 | RGS4-Gao HTS=89*
COc1ccc(N=C(N(C)C)P(=O)(N(C)C)N(C)C)cc1 | 39 | 150*[activator] | 3 | 126 | 138 | i | 1 | 101 | 100 | 105 | 103 | 111 | RGS4-Gao HTS=138*
Cc1c(Cl)cnc(NC(=O)COC(=O)c2cccc(S(=O)(=O)N3c4ccccc4CC3C)c2)c1Cl (stereo unspecified) | 6 | 104 | 11 | 102 | 98 | 105 | . | . | . | . | . | .

Screens from PubChem.
